In the library only some 3.8% were active in any assay of this set; here they are far more common.
UbGFP stabilizer – proteasome inhibitors stabilizing ubiquitin-GFP reporter; Ubiquitin-GFP reporter cells, proteasome inhibition, GFP fluorescence; response scale: untreated = 0%, 10 µM MG-132 = 100%; AID 526; 67,000 tested, under 10 active; Potency, µM (highest dose often 45.9 µM), hits mostly activators; active = well fitted activation curve with a large enough effect, not every such curve was filed as active; inconclusive = small, poorly fitted or top-dose-only effect, or another doubt; inactive = no such curve, though single readings can be large or run the other way
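U2OS cells stably expressing ubiquitin(G76V)-GFP, seeded overnight in 0.5% FBS medium, were exposed to compounds (qHTS, 46 uM to 2.9 nM) for 4 hr at 37 °C. GFP-positive cells were counted by laser cytometry (488 ex/515 em), normalized between basal and 10 uM MG-132.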
Epigenetic mod – epigenetic GFP locus derepression in mouse cells. mouse C127i GFP locus derepression, cytometry, 30 h. Potency, µM (doses to about 46.1 µM). 68,000 compounds, 0.09% hits. AID 597
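Locus derepression in mouse mammary C127i cells whose integrated CMV-GFP reporter is normally silent; GFP expression after 30 h compound treatment was quantified by counting fluorescent cells.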
HEK293 cAMP ctrl – counter-screen for TSHR agonists: cAMP increase in parental HEK293; 73,000 compounds, 2.5% hits; AID 938; Potency, µM (top dose mostly 57.1 µM), actives largely listed as activators; parental HEK293 CNG cAMP sensor, membrane potential fluorescence; note: nearly all actives have a fitted effect of over 55% in size
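Parental HEK 293 cells stably expressing a modified CNG channel (no TSHR) report cAMP rise as membrane depolarization. Membrane potential dye with 100 uM RO 20-1724 was loaded for 60 min at room temperature, then compound added for 30 min; fluorescence read at 590 nm.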
ERK AVP inh – blocks ERK signaling stimulated by vasopressin; HEK293-V1b, vasopressin-stimulated pERK AlphaScreen; Potency, µM (titrated, usually from 57.5 µM), usual class: inhibitors; 72,000 compounds, 0.99% hits; note: nearly all actives have a fitted effect of over 55% in size
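HEK293 cells stably expressing V1b receptor, seeded overnight in 1% FBS, were treated with compounds for 30 min at 37C, then stimulated 5 min with 25 nM vasopressin; phospho-ERK read by AlphaScreen SureFire after lysis.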
HBB splice mod – alters splicing of the hemoglobin beta chain | HBB splicing reporter cell assay, activation; EGFP reporter with mutant IVS2-654 intron; response scale: normalised to 500 nM splice-correcting PNA | Potency, µM (titrated, usually from 46.1 µM), actives largely listed as activators | 65,000 compounds, 0.06% hits | AID 925
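Compounds were applied for 2 days to HeLa EGFP-654 cells, 500/well in Optimem with 2% FCS. The reporter's EGFP is disrupted by mis-splicing of beta-globin intron IVS2-654. Readout: summed well GFP fluorescence from 488 nm laser scanning; reference was 500 nM antisense […] 654 PNA.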
TSHR agonist – TSH receptor (human) agonism; 73,000 compounds, 0.48% hits; HEK293-CNG-TSHR cells (CNG channel as cAMP sensor), membrane potential dye, cAMP; Potency, µM (titrated, usually from 57.1 µM), most hits filed as activators; active = well fitted activation curve with a large enough effect in the main read-out, with a control signal flat, not every such curve was filed as active; inconclusive = small, poorly fitted or top-dose-only effect, or a change in a side signal; inactive = no such curve, though single readings can be large or run the other way; reference of the percent scale not stated here;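 note: the control signal comes from parental cells without the receptor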
Target sequence (P16473 whole entry, looked up): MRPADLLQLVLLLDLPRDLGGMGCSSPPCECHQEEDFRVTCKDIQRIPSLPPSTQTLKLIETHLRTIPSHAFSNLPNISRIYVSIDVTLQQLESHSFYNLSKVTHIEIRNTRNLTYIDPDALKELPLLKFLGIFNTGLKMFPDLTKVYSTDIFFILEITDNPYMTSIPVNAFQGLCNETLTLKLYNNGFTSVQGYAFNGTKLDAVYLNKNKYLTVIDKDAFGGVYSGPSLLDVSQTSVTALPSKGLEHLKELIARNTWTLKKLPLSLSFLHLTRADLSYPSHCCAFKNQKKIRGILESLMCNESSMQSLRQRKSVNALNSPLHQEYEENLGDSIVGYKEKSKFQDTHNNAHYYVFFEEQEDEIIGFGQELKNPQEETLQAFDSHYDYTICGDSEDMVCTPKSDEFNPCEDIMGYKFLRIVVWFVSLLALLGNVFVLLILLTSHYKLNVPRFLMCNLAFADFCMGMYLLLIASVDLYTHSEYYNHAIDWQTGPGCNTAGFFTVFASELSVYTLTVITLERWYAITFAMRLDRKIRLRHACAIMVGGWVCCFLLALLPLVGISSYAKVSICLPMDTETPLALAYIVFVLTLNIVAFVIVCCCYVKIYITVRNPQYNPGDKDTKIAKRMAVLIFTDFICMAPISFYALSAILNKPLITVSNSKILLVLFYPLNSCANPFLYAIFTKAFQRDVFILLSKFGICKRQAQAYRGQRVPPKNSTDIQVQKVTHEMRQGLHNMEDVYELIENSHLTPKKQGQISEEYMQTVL
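HEK 293 cells stably expressing TSHR and a cAMP-gated CNG channel; parental CNG-only cells as counterscreen. Cells preloaded 60 min with membrane potential dye plus 100 uM RO 20-1724, then compound 30 min; fluorescence read at 590 nm.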
Each line names hits and unclear results; the compound was inactive in the other large screens. Unless noted, calls come from the whole dose curve; as a rule, active = well fitted curve in the direction sought with a large enough effect; inconclusive = small, poorly fitted or top-dose-only effect, or another doubt; inactive = no such curve, though single readings can be large; an effect the other way counts as inactive or inconclusive.

CC(C)CC(c1nnnn1CC1CCCO1)N1CCN(C2CCCC2)CC1 (stereo not given)	none
CSCCC(NC(=O)c1ccccc1)c1nc(-c2ccccc2)no1 (stereo not given)	HEK293 cAMP ctrl 16µM, TSHR agonist inconclusive
Cc1nc2ncnn2c(Nc2ccc3c(c2)OCO3)c1Cc1ccccc1	HEK293 cAMP ctrl 25.1µM, ERK AVP inh 25.1µM, TSHR agonist inconclusive (no result: HBB splice mod)
Nc1nc2c(s1)CCc1c-2cnn1-c1ccccc1	ERK AVP inh 25µM
C[C@@H]1NC(=O)[C@@H](C)COC(=O)[C@H](C)NC(=O)[C@@H](C)COC1=O	none (no result: UbGFP stabilizer, Epigenetic mod)
Cc1occc1-c1nnc(SCC(=O)Nc2ccccc2-c2ccccc2)n1C	none
CCCC(c1nnnn1C1CCCCC1)N1CCN(C2CCCC2)CC1 (stereo not given)	HEK293 cAMP ctrl 15.8µM, TSHR agonist inconclusive (no result: HBB splice mod)
CCN1C(=O)[C@H]2[C@H]3[C@H](O)[C@H](O)C/C(=N/OC/C=C(\C)CCC=C(C)C)[C@@H]3CC[C@@H]2C1=O	none (no result: UbGFP stabilizer, Epigenetic mod)
C=CCn1c(C)cc(C(=O)CSc2nc3ccccc3c(=O)[nH]2)c1C	HEK293 cAMP ctrl 25µM, ERK AVP inh 20µM, TSHR agonist inconclusive
O=C(CC(c1ccco1)S(=O)(=O)c1ccccc1)c1ccc(F)cc1 (stereo not given)	Epigenetic mod 3.2µM (no result: UbGFP stabilizer, HEK293 cAMP ctrl, ERK AVP inh, HBB splice mod, TSHR agonist)
CCC(=O)Nc1nc2ccc(NC(C)=O)cc2s1	none (no result: HBB splice mod)
Cn1cc(C(=O)c2ccc(F)cc2)cc1-c1nc2ccccc2n1C	HEK293 cAMP ctrl inconclusive, ERK AVP inh 25.1µM, TSHR agonist inconclusive (no result: HBB splice mod)
N[C@H](CCC(=O)NCS(=O)(=O)O)C(=O)O	none
CCc1cccc(NC(=O)CCc2nc(-c3cccs3)no2)c1	ERK AVP inh 25.1µM
N#CC(C(=O)NCCc1ccccc1)c1nc2ccccc2nc1N1CCCCC1 (stereo not given)	none
COc1ccc(Cl)cc1NC(=O)C1CSC(c2ccncc2)=N1 (stereo not given)	ERK AVP inh 16µM
Cc1nc2ncnn2c(N2CCC(C(=O)NC3CCCC3)CC2)c1Cc1ccccc1	none (no result: HBB splice mod)
O=C(c1cnccn1)N1CCC2(CC1)CN(C(c1ccccc1)c1ccccc1)C2	none
O=C(CS(=O)(=O)Cc1ccccc1)Nc1nc2ccccc2s1	ERK AVP inh 25.1µM
COc1cc(Cn2c(-c3nonc3N)nc3ccccc32)ccc1C	HEK293 cAMP ctrl 25.1µM, TSHR agonist inconclusive
CCn1c(N2CCN(C(=O)C34CC5CC(CC(C5)C3)C4)CC2)nc2ccccc21	none
O=C(Nc1ccc2nc(-c3ccco3)c(-c3ccco3)nc2c1)N1CCCCCC1	ERK AVP inh inconclusive
CC(C)c1cc(=O)oc2c3c4c(cc12)CCCN4CCC3	none
CC1CCc2c(nc3ncnn3c2N2CCN(c3ccccc3)CC2)C1 (stereo not given)	HEK293 cAMP ctrl 25.1µM, TSHR agonist inconclusive
C=CCn1c(SCC(=O)NCc2ccc3c(c2)OCO3)nnc1C1CCCCC1	HEK293 cAMP ctrl 25µM, TSHR agonist inconclusive
CCCn1c(-c2ccc(F)cc2)nc2c(NCCN(C)C)nc(C)nc21	HEK293 cAMP ctrl inconclusive, TSHR agonist inconclusive (no result: Epigenetic mod)
COc1ccccc1C1C=C(c2ccc(C)cc2)Nc2nnnn21 (stereo not given)	HEK293 cAMP ctrl 25.1µM, TSHR agonist inconclusive
CC1CCc2c(nc3ncnn3c2N2CCN(c3ccccc3F)CC2)C1 (stereo not given)	HEK293 cAMP ctrl inconclusive, TSHR agonist inconclusive (no result: HBB splice mod)
FC(F)(F)c1cc(CO[C@H]2CCCN[C@H]2c2ccccc2)cc(C(F)(F)F)c1	HEK293 cAMP ctrl 20µM, TSHR agonist inconclusive (no result: HBB splice mod)
CCN(CC)C(c1ccc(C)cc1)c1nnnn1C1CCCCC1 (stereo not given)	HEK293 cAMP ctrl 16µM, TSHR agonist inconclusive
CCC(c1nnnn1C(C)C)N1CCN(C2CCCC2)CC1 (stereo not given)	HEK293 cAMP ctrl inconclusive, TSHR agonist inconclusive
COc1ccc2c(c1)OC/C(=C/c1ccc(OC)c(OC)c1)C2=O	ERK AVP inh 15.8µM (no result: UbGFP stabilizer, Epigenetic mod, HEK293 cAMP ctrl, HBB splice mod, TSHR agonist)
O=C(Oc1ccc(-c2cn3c(n2)SCC3)cc1)c1ccccc1	ERK AVP inh 16µM
COC(=O)N1CC=CC1(C)C(=O)NCC1CC1 (stereo not given)	none (no result: UbGFP stabilizer, Epigenetic mod)
COc1cc(-c2nnc(CSc3nc4ccccc4s3)o2)cc(OC)c1OC	HEK293 cAMP ctrl 31.6µM, ERK AVP inh inconclusive, TSHR agonist inconclusive
CC(C)(C)n1nnnc1CN(Cc1ccco1)Cc1cc2cc3c(cc2[nH]c1=O)OCO3	none
